According to PubChem BioAssay (Tox21):
Active and inactive are the calls of the source. A call without a number means that no potency is given here. Calls come from the whole dose curve; as a rule, active = well fitted activation curve with a large enough effect in the repeat runs; inconclusive = weak or mixed curves; inactive = flat fitted curve, though single readings scatter.

Experiment: A CellTox Green Cytotoxicity Assay to monitor cytotoxicity in HepG2 cells - 0 hour (AID 1224882); note: nearly all actives have a fitted effect of over 35% in size
Conditions: CellTox Green fluorescence; series mostly up to 76.8 µM
Source text: National Center for Advancing Translational Sciences [NCATS]
NIH Chemical Genomics Center [NCGC]
U.S. Environmental Protection Agency [EPA]
National Institutes of Environmental Health Sciences [NIEHS]
National Toxicology Program [NTP]
Cell-based models are critical for drug discovery. Determining the natural cytotoxic effects resulting from test compounds is an essential research activity. A CellTox Green Cytotoxicity Assay to monitor cytotoxicity in real time of continues cell culture during 40 hours of the compound treatment was used to screen Tox21 10K library compounds in HepG2 cells. CellTox Green Cytotoxicity Assay is a nonlytic, homogeneous, biofluorescent method to measure cytotoxicity in cell culture after experimental manipulation. The assay system uses a proprietary asymmetric cyanine dye that is excluded from viable cells but preferentially stains the dead cell's DNA. […] Viable cells produce no appreciable increases in fluorescence. Therefore, the fluorescence signal produced by the binding interaction with dead cell DNA is proportional to cytotoxicity.
The mixture of HepG2 cell suspension and reagents were dispensed at 600cells/6 ul/well in 1536-well tissue culture treated black solid bottom plates using a Multidrop dispenser. After the assay plates were incubated at a 37 C/5% CO2 incubator for 5 hours, 23 nL of compounds dissolved in DMSO, positive and negative controls was transferred to the assay plate by a pintool work station. The plates were incubated at 37 C for 40 hours. The fluorescence intensity were measured at 0h, 8h, 16h, 24h, 32h and 40h time points using ViewLux plate reader during compound treatment.
Potency is the fitted concentration of half-maximal effect.

SMILES	Potency
CCn1cc(C(=O)O)c(=O)c2cc(F)c(N3CCNCC3)cc21	inactive
C=C1C[C@@]23CC[C@H]4[C@@](C)(CCC[C@@]4(C)C(=O)O[C@@H]4O[C@H](CO)[C@@H](O)[C@H](O)[C@H]4O)[C@@H]2CC[C@]1(O[C@@H]1O[C@H](CO)[C@@H](O)[C@H](O[C@@H]2O[C@H](CO)[C@@H](O)[C@H](O)[C@H]2O)[C@H]1O[C@@H]1O[C@H](CO)[C@@H](O)[C@H](O)[C@H]1O)C3	inactive
CCC1NC(=O)c2cc(S(N)(=O)=O)c(Cl)cc2N1 (stereo not given)	inactive
COc1ccccc1NC(=O)c1cc2ccccc2cc1O	inactive
CC(C)(C)CC(=O)OCC(=O)[C@@]1(O)CC[C@H]2[C@@H]3CCC4=CC(=O)C=C[C@]4(C)[C@H]3[C@@H](O)C[C@@]21C	inactive
Clc1ccc(Nc2nnc(Cc3ccncc3)c3ccccc23)cc1	inactive
CCCCC(CC)CN (stereo not given)	inactive
CCCC(=O)C(=O)O	inactive
O=C1CCCCCCCCCCOCCCCO1	inactive
c1ccc2sc(SN(C3CCCCC3)C3CCCCC3)nc2c1	inactive
CCOC(=O)c1ccc(OCCN2C[C@H](O)[C@@H](O)[C@H](O)[C@H]2CO)cc1	inactive
CN1C(C(=O)Nc2ccccn2)=C(O)c2sccc2S1(=O)=O	inactive
CC(C)c1nc(CN(C)C(=O)N[C@H](C(=O)N[C@@H](Cc2ccccc2)C[C@H](O)[C@H](Cc2ccccc2)NC(=O)OCc2cncs2)C(C)C)cs1	inactive
Cc1ccc(CO)cc1	inactive
CCCCCCCCC(CCCCCC)C(=O)O (stereo not given)	inactive
c1ccc2c(c1)CCc1ccccc1N2	inactive
Oc1c(I)cc(I)c2cccnc12	inactive
CC1CC(C)C(=O)C1=O (stereo not given)	inactive
O=Cc1c2ccccc2c(Cl)c2ccccc12	inactive
C[C@@]12CCC[C@H]1[C@@H]1CC[C@H]3C[C@@H](O)CC[C@]3(C)[C@H]1CC2	inactive

SMILES	Potency
NNC(=O)CP(=O)(c1ccccc1)c1ccccc1	inactive
CCCCCCCC/C=C\CCCCCCCCO	inactive
COc1cc(Nc2c(C#N)cnc3cc(OCCCN4CCN(C)CC4)c(OC)cc23)c(Cl)cc1Cl	inactive
C1C[C@@H]2[C@H]3CC[C@H](C3)[C@@H]2C1	inactive
CC(C)C=O	inactive
CC[N+](CC)(CCNC(=O)C(=O)NCC[N+](CC)(CC)Cc1ccccc1Cl)Cc1ccccc1Cl	inactive
CC(=O)N/N=C/c1ccc([N+](=O)[O-])o1	inactive
Oc1cccc(O)c1O	inactive
C=C(C)C(=O)OCCOCCOC(=O)C(=C)C	inactive
CCCCCCCCN	inactive
Cc1cc2c(OCC(CNC(C)(C)C)OC(=O)c3ccccc3)cccc2[nH]1 (stereo not given)	inactive
COc1ccccc1N1CCN(CC(O)COc2cccc3ccccc23)CC1 (stereo not given)	inactive
C=C1CCC2CC1C2(C)C (stereo not given)	inactive
CC(C)COCC(CN(Cc1ccccc1)c1ccccc1)N1CCCC1 (stereo not given)	inactive
CN(C)CCC=C1c2ccccc2C=Cc2ccccc21	inactive
CN(C(=O)CN(CCO)CC(=O)N(C)C(C)(C)Cc1ccccc1)C(C)(C)Cc1ccccc1	inactive
C=CC(=O)OCC1CC2CC1C1CCC(COC(=O)C=C)C21 (stereo not given)	inactive
CCC(C)COC(=O)CC(C)C (stereo not given)	inactive
Cc1[nH]cnc1CN1CCc2c(c3ccccc3n2C)C1=O	inactive
COC(=O)[C@H]1[C@H]2C[C@@H]3c4[nH]c5cc(OC)ccc5c4CCN3C[C@H]2C[C@@H](OC(=O)/C=C/c2ccc(O)c(OC)c2)[C@@H]1OC	26.8 µM (active)
